The results in this text go back to PubChem BioAssay AID1463 (National Center for Advancing Translational Sciences (NCATS), 2008).

In all, about 280,000 compounds went through this assay and about 2,600 (0.93%) were called active. About 8% were inconclusive and are not listed. This is one part of a sample in which actives are shown more often than they occur. A number with no mark means an inactive call. Calls come from the whole dose curve; as a rule, active = well fitted curve in the direction sought with a large enough effect; inconclusive = small, poorly fitted or top-dose-only effect; inactive = flat fitted curve, though single readings scatter.
% is set by controls: 0 for no effect and ±100 for the full control effect; potency is the fitted concentration of half-maximal effect; tags give direction and shape of the fitted curve or compound fluorescence and quenching.

This experiment in a line: Counterscreen qHTS for Inhibitors of Tau Fibril Formation, Fluorescence Polarization. Note: nearly all actives have a fitted effect of over 55% in size. Particulars: tau K18 P301L Alexa594 fluorescence, heparin fibrillization; series mostly up to 57.7 µM; activity change, negative = decrease: at the top concentration. An outline of the steps:
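Human tau K18 P301L (15 uM unlabeled, 0.24 uM Alexa 594-labeled) in 100 mM sodium acetate pH 7 with 20 uM heparin, 6 hr at 37 C. ThT 30 uM added, 1 hr ambient; Alexa 594 FP and total fluorescence read at 555/632 nm.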
For `Oc1ccc(-c2nc3ccc(Cl)cn3c2Nc2ccc3c(c2)OCO3)cc1`, the “activity change, negative = decrease” value was -29.6%.
Turning to `Cc1ccc(C(=O)NCCSc2c(C)[nH]c3ccccc23)cc1C`, the Potency was 12.6 µM [quencher] (active).
In the case of `COc1ncnc2sc3c(c12)CCCC3`, the “activity change, negative = decrease” value is 6.33%.
In the case of `CC(NC(=O)c1cc(Sc2ccc(F)cc2F)nc2ccccc12)c1ccccc1` (stereo unspecified), the “activity change, negative = decrease” value is -10.4%.
Turning to `O=C(NNc1c2ccccc2nc2ccccc12)c1cc2ccccc2cc1O`, the Potency is 4.47 µM [quencher] (active).
`COc1ccc(NC(=O)c2ccc3nc(C(C)C)oc3c2)cc1OC`: the “activity change, negative = decrease” value was -10.9%.
Still for that read-out and setting: the same measure for `Cc1ccc(C)c(N2CCN(c3ccc4cc(S(=O)(=O)N5CCC(C)CC5)ccc4n3)CC2)c1`: -0.575%; for `CCc1ccc(NC(=O)N2CCN(C(=O)c3nsc4ccccc34)CC2)cc1`: -9.11%; for `Cc1c(C(=O)Nc2ccccc2)sc2nc3n(c(=O)c12)CCCCC3`: -18.3%.
Same read-out and setting: to `COc1ccc(Cl)cc1NC(=O)CCN1CCOCC1` belongs 15.5%.
Regarding `COC(=O)CCNC(=O)c1ccc2[nH]c(C)c(C)c2c1`, the “activity change, negative = decrease” value is -13.3%.
On the same count and under the same terms, the same measure for `CCOC(=O)c1c(S(=O)(=O)NCC(=O)Nc2ccc(Cl)c(C(F)(F)F)c2)c(C)n(C)c1C`: -29.9%.
Take `Cc1ccc2c(=O)c(C(=O)c3ccc(Cl)cc3)cn(CC(=O)NC3CCCCC3)c2n1`: the “activity change, negative = decrease” value is -5.5%.
As for `COc1ccc2nc(Nc3nc4cc5c(cc4s3)OCCO5)sc2c1`, the Potency was 7.08 µM [quencher] (active).
As for `CCN1/C(=C/C(=S)Nc2ccccc2)Sc2ccccc21`, the Potency was 10 µM [quencher] (active).
Consider `Cc1ccc2nc(-c3ccc(O)cc3)c(Nc3ccc4c(c3)OCO4)n2c1`, for which the Potency is 17.8 µM [quencher] (active).
For the compound `Fc1cc(F)c2nc(Nc3nc4c(F)cccc4s3)sc2c1`, the “activity change, negative = decrease” value is 2.02%.
The same measure, in the same setting: to `Cc1nc2c(-c3ccccc3)c(C)nn2c(C)c1CCC(=O)NCCc1ccccc1` belongs -14.9%.
As to `COc1ccc(OC)c(CNC(=O)c2c3c(nc4ccccc24)C(=O)N(C2CCCCC2)C3)c1`, the “activity change, negative = decrease” value was 5.73%.
Still for that read-out and setting: the same measure for `Cc1nc2cc3c(cc2s1)OCO3`: -5.34%.
Same read-out and setting: to `CCS(=O)(=O)N1CCc2cc(C(=O)N3CCN(c4ccccc4OC)CC3)ccc21` belongs -8.44%.
On the same count and under the same terms, to `O=C(CC(c1cccs1)N1Cc2ccccc2C1=O)Nc1ccc(F)cc1F` (stereo unspecified) belongs -7.54%; to `CC(C)(C)OC(=O)N1CCC(c2c(C(=O)N3CCN(c4cccc(Cl)c4)CC3)cnn2-c2cccc(Cl)c2)CC1`, -9.84%.
Turning to `CCOC(=O)c1ccc(NC(=O)CCn2cnnn2)cc1`, the “activity change, negative = decrease” value is -11.4%.
Regarding `COc1ccc(/C=N/Nc2ncnc3sc4c(c23)CCCC4)cc1O`, the Potency is 14.1 µM [quencher] (active).
As for `O=C(CSc1nc2ccccc2s1)Nc1ccc(C(=O)O)cc1`, the “activity change, negative = decrease” value was -1.03%.
As for `CCn1c2ccccc2c2cc(NC(=O)Nc3ccc([N+](=O)[O-])cc3C)ccc21`, the Potency is 8.91 µM [quencher] (active).
Regarding `CCOC(=O)Cc1csc(NC(=O)Nc2ccccc2)n1`, the “activity change, negative = decrease” value was -12.3%.
Same read-out and setting: the same measure for `COc1ccc(-c2[nH]ncc2CN(C)Cc2c(C)n[nH]c2C)c(OC)c1`: -0.526%.
Same read-out and setting: the same measure for `CCOC(=O)c1c(NC(=O)CSc2cn(CC)c3ccccc23)sc2c1CCC2`: -27.5%.
For the compound `COc1ccc(-c2csc(NC(=O)CCCc3cccs3)n2)cc1`, the “activity change, negative = decrease” value was -2.65%.
For the compound `COc1ccc(CCNC(=O)c2nn(C)c3c2CSc2ccccc2-3)cc1OC`, the Potency was 10 µM [quencher] (active).
On to `CCCNC(=O)CCn1nc(-c2ccccc2)c2ccccc2c1=O`, for which the “activity change, negative = decrease” value is -6.14%.
`Cc1cc(NC(=O)Nc2ccccc2)n(-c2ccccc2)n1`: the “activity change, negative = decrease” value was -4.86%.
Same read-out and setting: the same measure for `COc1ccc(OC)c(NC(=O)CCN2CCC(C)CC2)c1`: -2.57%; for `COc1ccc(N=C(C)c2sc3ccccc3c2O)cc1`: -23.8%.
Still for that read-out and setting: to `COc1ccc(C)cc1NC(=O)CCc1c(C)nn(-c2ccc(N3CCOCC3)nn2)c1C` belongs 4.93%; to `Cc1cc(C)cc(-n2ccnc2SCC(=O)Nc2nc3ccccc3s2)c1`, -11.2%; to `CCOc1ccc(N(C)S(=O)(=O)c2cc(-c3cnc(C)o3)ccc2OC)cc1`, -16.6%.
Consider `CCC(=O)Nc1ccc2c(c1)nc(CCN1CCN(C)CC1)n2C`, for which the “activity change, negative = decrease” value is 6.79%.
For `CCc1ccc(NC(=O)c2sc3nc4c(cc3c2N)CN(CC)CC4)cc1`, the Potency was 20 µM [quencher] (active).
Turning to `NNc1nc2c(Cl)cccc2s1`, the Potency was 15.8 µM [quencher] (active).
Consider `CC(=O)N1CCc2cc(S(=O)(=O)NC(Cc3ccccc3)C(=O)NCc3ccc(C)cc3)ccc21` (stereo unspecified), for which the “activity change, negative = decrease” value is -9.61%.
The same measure, in the same setting: the same measure for `COc1ccccc1Oc1nc(-c2cccnc2)nc2ccccc12`: -19.1%.
Same read-out and setting: the same measure for `CCOc1ccccc1N(CC)C(=O)c1cc2ccc3cccnc3c2[nH]1`: -12.8%.
For `CCOC(=O)C1=C(C)N=C2c3ccccc3C(=O)C2C1c1ccc(Br)cc1` (stereo unspecified), the Potency was 11.2 µM [quencher] (active).
With `COc1ccc(NC(=O)NC(C)c2c(-n3cccc3)sc(C)c2C)cc1OC` (stereo unspecified), the Potency was 15.8 µM [quencher] (active).
On to `CCc1ccc(S(=O)(=O)Nc2cc3c(C(=O)OCc4ccccc4)c(C)oc3c3ccccc23)cc1`, for which the “activity change, negative = decrease” value is -17.9%.
Same read-out and setting: to `Cc1nn(C)cc1/C=N/NC(=O)c1sc2ccccc2c1Cl` belongs -17.1%.
Same read-out and setting: the same measure for `COc1ccc(CCNC(=O)c2ccc3c(c2)nc(C)n3-c2ccc(Br)cc2)cc1OC`: -4.98%; for `CC(C)(C)c1ccc(NC(=O)NCc2ccco2)cc1`: -22.4%.
As for `COc1ccc(NC(=O)CSc2nccn2C2CCCC2)cc1OC`, the “activity change, negative = decrease” value was -6.75%.
On the same count and under the same terms, to `COc1ccccc1CNC(=O)c1ccc(NC(=O)N2CC(C)Sc3ccccc32)cc1` (stereo unspecified) belongs -23.7%; to `COc1cc(OC)c(OC)cc1/C=C/c1nc2cc3ccccc3cc2c(=O)n1-c1ccc(F)c(Cl)c1`, -17.3%; to `Fc1ccc2[nH]c3c(N4CCSCC4)ncnc3c2c1`, -10.8%.
Same read-out and setting: the same measure for `COC(=O)c1[nH]c2ccccc2c1NS(=O)(=O)c1ccc(OC)cc1OC`: -14.2%.
Same read-out and setting: the same measure for `Cc1cccc(NC(=O)c2ccc3nc(C(C)C)oc3c2)c1C`: 0.976%; for `CCCc1cc(-c2nc(-c3ccc(C)cc3)cs2)ccn1`: -4.64%.
Take `COc1ccc(NC(=O)COCc2cc(-c3ccco3)on2)cc1`: the “activity change, negative = decrease” value was -5.46%.
On the same count and under the same terms, the same measure for `Cn1ccc(NC(=O)Nc2ccc(Cl)cc2)n1`: -10.6%.
As to `CCOC(=O)/C(=N\Nc1ccccc1[N+](=O)[O-])c1csc(Nc2ccccc2)n1`, the Potency was 7.08 µM [quencher] (active).
As to `CC(=O)Nc1cccc(/C(C)=N/NC(=O)c2ccccc2Cl)c1`, the “activity change, negative = decrease” value was -8.65%.
Same read-out and setting: to `Cc1ccc(Cl)cc1NC(=O)CCS(=O)(=O)c1ccc(Br)s1` belongs -2.67%.
Same read-out and setting: to `Cc1cccc(NC(=O)CSc2ncc(-c3ccccc3)[nH]2)c1C` belongs -24.1%.
On the same count and under the same terms, to `Cc1ccc2nc(N3CCN(c4cccc(Cl)c4)CC3)c3nnnn3c2c1` belongs -17.8%; to `CCCC(=O)Nc1ccc(NC(=O)c2sc3ccccc3c2Cl)cc1`, -3.72%; to `CCn1c(C)c(C)c2cc(C(=O)NCCc3cc(OC)ccc3OC)ccc21`, -21.3%.
Turning to `Nc1ccc(N=Nc2ccccc2Cl)c(N)n1`, the Potency is 15.8 µM [quencher] (active).
For `Cn1c(SCC(=O)N2CCCc3ccccc32)ncc(C(=O)Nc2ccc(F)cc2)c1=O`, the “activity change, negative = decrease” value is -19.2%.
The same measure, in the same setting: to `O=C(O)c1ccc(NC(=O)c2cn(-c3ccccc3)nc2-c2ccc(Cl)cc2)cc1` belongs -7.53%; to `CCn1cc2nc(SCc3cccc(F)c3)n(CCc3ccccc3)c(=O)c2n1`, -19.5%.
Consider `O=[N+]([O-])c1ccc(N/N=C/c2ccccc2)cc1`, for which the Potency is 8.91 µM [quencher] (active).
Consider `O=C(CCS(=O)(=O)c1ccccc1)N(Cc1cccnc1)c1nc2c(F)cccc2s1`, for which the “activity change, negative = decrease” value is 1.43%.
Still for that read-out and setting: to `CCCCCn1c(=O)[nH]c2cc(C(=O)Nc3cc(C)cc(C)c3)ccc2c1=O` belongs -1.5%.
Turning to `COc1ccccc1CNC(=O)c1ccc(-n2c(C)cc3c2CCCC3)cc1`, the “activity change, negative = decrease” value was -3.95%.
On the same count and under the same terms, the same measure for `CC(=O)Nc1ccc(NC(=O)CSc2ncnc3c2cnn3Cc2ccccc2)cc1`: 4.33%; for `COC(=O)c1ccc(NC(=O)CCc2c(C)nn(-c3ccc(N4CCCC4)nn3)c2C)cc1`: -12.2%.
As to `Clc1ccc(Nc2nc(-c3cccs3)cs2)nc1`, the Potency was 14.1 µM [quencher] (active).
Regarding `CCc1c(C)nc2c(-c3ccccc3)c(C)nn2c1Nc1ccc(NC(C)=O)cc1`, the Potency is 17.8 µM [quencher] (active).
Consider `O=C(COC(=O)c1c2c(nc3ccccc13)/C(=C\c1cccs1)CCC2)Nc1ccccc1Cl`, for which the “activity change, negative = decrease” value was -17.9%.
Turning to `COc1ccc(-c2nnc(SCC(=O)Nc3ccc(C(C)C)cc3)nc2-c2ccc(OC)c(OC)c2)cc1OC`, the “activity change, negative = decrease” value was -20.8%.
As to `CCc1ccccc1NS(=O)(=O)c1ccc2nc(-c3ccccc3)[nH]c2c1`, the “activity change, negative = decrease” value was -6.34%.
For `CCc1nc2ccc(C(=O)N3CCN(c4cc(Cl)ccc4C)CC3)cc2nc1CC`, the “activity change, negative = decrease” value is -16.5%.
On the same count and under the same terms, to `Cc1ccc2nc(-c3cccnc3)c(NC3CCCC3)n2c1` belongs -14.6%; to `COc1cccc(/C=N\NC(=O)C2=NNC(=O)C2C)c1O` (stereo unspecified), -16%; to `COc1ccc(OC)c(NC(=O)C2CCCN(S(=O)(=O)c3ccc4c(c3)CCCC(=O)N4)C2)c1` (stereo unspecified), -14.8%.
Same read-out and setting: the same measure for `COc1ccc(-c2csc(NC(=O)COC(=O)c3ccc(Br)o3)n2)cc1`: -17.9%; for `Cc1nc(NNC(=O)c2ccccc2)cc(-c2ccccc2)n1`: -5.45%.
As for `CCn1c2ccccc2c2cc(NC(=O)CNC)ccc21`, the “activity change, negative = decrease” value was -25.8%.
Consider `O=[N+]([O-])c1cc(S(=O)(=O)Nc2cccc(Cl)c2)ccc1N=Nc1c(O)[nH]c2ccccc12`, for which the Potency was 14.1 µM [quencher] (active).
On to `O=C(Nc1nncs1)c1ccccc1NS(=O)(=O)c1cccs1`, for which the “activity change, negative = decrease” value was -4.18%.
Still for that read-out and setting: to `COc1cccc(NC(=O)Nc2ccc3c(c2)N(C)C(=O)c2ccccc2S3)c1` belongs -4.99%; to `COC(=O)CSc1nccc(-c2cccs2)n1`, 0.872%; to `O=C(CSCc1cnn(-c2ccccc2)c1-n1cccc1)NCc1ccc(Cl)cc1`, 14.4%.
In the case of `COc1cccc(Nc2nc3ccccc3c3nncn23)c1`, the “activity change, negative = decrease” value was -28.2%.
Same read-out and setting: the same measure for `CCCNc1ncnc2c1c(-c1ccccc1)cn2-c1ccc(OCC)cc1`: -8.19%.
